# Measured values as given in PubChem BioAssay (NCATS).
# Where “and” joins values, the source holds several entries; their conditions need not be identical. Equal entries are not always repeated. Inconclusive results are not listed. Some structures have more than one record in an assay (separate samples or runs), and their calls can disagree. Calls of active or inactive are those of the source. The call rests on the fitted dose curve; in most records, active means well fitted cell-killing curve with a large enough effect; inconclusive means small, poorly fitted or top-dose-only effect, or effect the other way; inactive means no such curve, though single readings can be large or run the other way. Where a SMILES comes first, the peptide text is derived from it. Bridges are numbered along the chain shown (N, C = ends). [ ]: non-standard residue; d: D form. The star is where a group is joined. X1 = CCC(C)C(N)C1=NC(C(=O)*)CS1; dOrn = NCCC[C@@H](N)C(=O)O
# Experiment: Viability qHTS for spleen associated tyrosine kinase inhibitor (SYKi) naive MV4-11 cells (AID 1963823); further: nearly all actives have a fitted effect of over 40% in size
# Details: MV4-11 AML viability, CellTiter-Glo luminescence, 72 h; series mostly up to 45 µM; viability (% of control): at the top concentration
# Text: Department of Medicine, Hematology/Oncology
# University Hospital Frankfurt, Germany.
# Trials have shown promising clinical activity of the selective SYK inhibitor entospletinib in patients with high expressing HOXA9/MEIS1 acute leukemias. As the development of resistance mechanisms is a common problem in the use of targeted drugs, we performed a chemical library screen to identify drug sensitivities in SYK inhibitor resistant AML cells. […] Glucocorticoids are potent immunosuppressants which work in part by inhibiting the transcription of cytokine genes.
# Described herein is a viability screen to look for activity in the SYK inhibitor naive cell line against four NCATS compound libraries (MIPE 5.0, NPC, NPACT, and Kinase) totaling 11372 compounds. Active hits were reacquired for confirmation and further secondary assay testing.
# SEQUENCE No. (e.g., 1, 2, 3, etc.); […] (e.g., Cells, Incubation, Reagent, etc.); VALUE; DESCRIPTION.
# 1; Media; 2uL; white, solid-bottom Corning assay plate.
# 2; Compounds; 23nL; Echo acoustic dispenser.
# 3; Cell; 5uL; 500 cells per well.
# 4: Incubation; 72hr; 37 C, 5% CO2, 95% humidity.
# 5; Reagent; 3uL; CellTiter-Glo reagent (Promega).
# 6; Incubation; 10min; room temperature.
# 7; Detection; Luminescence; ViewLux plate reader (PerkinElmer).
# NOTES (numbers refer to Sequence numbers above
# 1. Quantitative high-throughput screening (qHTS) of small molecule compounds was conducted on naive SYKi MV4-11 cell line.
# 2. Twenty-three nanoliter of small molecule compounds were added to each assay plates using the Echo acoustic dispenser (Beckman Coulter).
# 3. Cells were seeded into the assay plates at a final density of 500 cells in 5uL of media per well using the Multi-drop Combi dispenser.
# 4. Plates were covered with stainless steel gasketed lids and incubated for 72 hours at standard cell culture conditions.
# 5. Viability was assessed by adding 3uL of CellTiter-Glo detection reagent (Promega).
# 6. Plates were covered with gasket lids and incubated for 10 minutes at room temperature.
# 7. Luminescence was measured on a ViewLux plate reader (PerkinElmer).
# Potency means the concentration at half of the fitted maximal effect.
Structure (SMILES),viability (% of control),Potency
CC1(C)CCC(C)(C)c2cc(NC(=O)c3ccc(C(=O)O)cc3)ccc21,38.2% (inactive),
CN1CCN(Cc2ccc(NC(=O)Cc3ccc(Oc4cc(NC(=O)C5CC5)ncn4)cc3)cc2C(F)(F)F)CC1,2.08% (inactive),
COc1cc(C(=O)O)ccc1OC1OC(CO)C(O)C(O)C1O (stereo not given),85.1% (inactive),
Cc1nc(C#Cc2ccnc(Cl)c2)c(C)n1-c1ccc(OC(F)(F)F)cc1,,20.6 µM (active)
COC(=O)C1=CO[C@@H](O[C@@H]2O[C@H](CO[C@@H]3O[C@H](COC(=O)/C=C/c4ccc(O)cc4)[C@@H](O)[C@H](O)[C@H]3O)[C@@H](O)[C@H](O)[C@H]2O)[C@@H]2C(CO)=CC[C@H]12,84.8% [at 17.3 µM] (inactive),
C[C@H](NC(=O)/C(C#N)=C/c1cccc(Br)n1)c1ccccc1,,3.72 µM (active)
O=C(/C=C/c1ccc(CN(CCO)CCc2c[nH]c3ccccc23)cc1)NO,,0.0742 µM (active)
COc1cc(NCc2ccc3nc(N)nc(N)c3c2C)cc(OC)c1OC,,1.05 µM (active)
CC(=O)OC(CSC1CCC(=O)OC(C)CCC(=O)C1)C(=O)O (stereo not given),72% (inactive),
CC1(C)OC(=O)NC1=O,65.6% (inactive),
CS(=O)(=O)c1ccc(C2=C(c3ccccc3)C(=O)OC2)cc1,53.5% (inactive),
Cn1c(CNc2ccc(C(=N)N)cc2)nc2cc(C(=O)N(CCC(=O)O)c3ccccn3)ccc21,81.5% [at 0.588 µM] (inactive),4.61 µM (active)
CCCc1cc(C)n(C)c(=O)c1CN(C)C(=O)c1cc(-c2ccc(N3CCN(C(C)C)CC3)nc2)cc2c1cnn2C(C)C,65.8% (inactive),
CCC(C)C(N)C1=NC(C(=O)N[C@@H](CC(C)C)C(=O)N[C@H](CCC(=O)O)C(=O)N[C@H](C(=O)N[C@H]2CCCCNC(=O)[C@H](CC(N)=O)NC(=O)[C@@H](CC(=O)O)NC(=O)[C@H](Cc3cnc[nH]3)NC(=O)[C@@H](Cc3ccccc3)NC(=O)[C@H]([C@@H](C)CC)NC(=O)[C@@H](CCCN)NC2=O)[C@@H](C)CC)CS1 (stereo not given in full) (X1-L[dE]IK[dOrn]I[dF]H[dD]N; lactam 4-C),,inactive
COc1cc2c(Nc3cc(F)c(Cl)c(Cl)c3)ncnc2cc1OCC1CCCN(C)CCC1,,1.16 µM (active)
N#CC(CCCN1CCN(/N=C/c2cccnc2)CC1)(c1ccccc1)c1ccccc1,,2.06 µM (active)
NC(=O)NS(=O)(=O)c1ccc(N)cc1,49.9% (inactive),
CN1CCCC(n2nc(Cc3ccc(Cl)cc3)c3ccccc3c2=O)CC1 (stereo not given),,10.6 µM (active)
COC(=O)[C@H](O)[C@H]1C(C)(C)[C@H](OC(C)=O)[C@@]2(O)C(=O)[C@]1(C)C1CC[C@]3(C)C(CC(=O)O[C@H]3c3ccoc3)[C@]13O[C@@H]32 (stereo not given in full),72.5% [at 17.3 µM] (inactive),
CN1C(CCl)Nc2cc(Cl)c(S(N)(=O)=O)cc2S1(=O)=O (stereo not given),98.7% (inactive),

Structure (SMILES),viability (% of control),Potency
COc1cc(C(=O)NC2CCN(C)CC2)ccc1Nc1ncc2c(n1)N(C1CCCC1)CCC(=O)N2C(C)C,,5.9 µM (active)
CC[C@H](NC(C)C)[C@H](O)c1ccc(O)c2[nH]c(=O)ccc12,,inactive and 525 nM (active)
C=C(C(=O)OC)C1C(O)CC2(C)C(=O)CCC(O)(CO)C2C1O (stereo not given),89.3% (inactive),
COc1cc(-c2ccc(O)cc2)c(OC)c(O)c1C1=CC(=O)OC1CC(=O)O (stereo not given),70.8% (inactive),
CC(C)(Oc1ccc(CCNC(=O)c2ccc(Cl)cc2)cc1)C(=O)O,68.7% (inactive),
Cc1cn(-c2cc(NC(=O)c3ccc(C)c(Nc4nccc(-c5cccnc5)n4)c3)cc(C(F)(F)F)c2)cn1,,inactive and 2.35 µM (active)
CN(C)CCCOc1ccc(-c2ccc3ncc4c(c3c2)n(C2CCOCC2)c(=O)n4C)cn1,,1.15 µM (active)
CC(O)C(=O)O (stereo not given),57.4% (inactive),
CC1=NS(=O)(=O)c2cc(Cl)ccc2N1,84.7% (inactive),
CC(C(O)c1ccc(O)cc1)N1CCC(Cc2ccccc2)CC1 (stereo not given),61% [at 17.3 µM] (inactive),
C1CCC[C@H]2CCCN3CC[C@@H](CCCCCC[C@@H]4CCCN5CC[C@@H](CC1)O[C@@H]45)O[C@@H]23,90.7% [at 0.177 µM] (inactive),
O=C(/C=C/c1ccc2ccc(C(F)(F)F)cc2n1)c1ccncc1,,0.934 µM (active)
C=C1C(O)CC2C(C(=O)O)=COC(O[C@@H]3O[C@H](COC(=O)c4ccc(O)cc4)[C@@H](O)[C@H](O)[C@H]3O)C12 (stereo not given in full),78.4% [at 17.3 µM] (inactive),
OC[C@H]1O[C@@H](O[C@@H]2OC=C[C@H]3[C@H](O)[C@@H]4O[C@]4(CO)[C@@H]23)[C@H](O)[C@@H](O)[C@@H]1O,84.6% (inactive),
CC1(C)CC2C3=CCC4C5(C)CCC(OC6OC(CO)C(O)C(OC7OC(CO)C(O)C(OC8OC(CO)C(O)C(OC9OC(COC%10OC(CO)C(O)C(O)C%10O)C(O)C(O)C9O)C8O)C7O)C6O)C(C)(C)C5CCC4(C)C3(C)CCC2(C(=O)O)CC1O (stereo not given),81.7% [at 9.25 µM] (inactive),
COc1ccc2c(c1)C(C(=O)N(Cc1ccc(N(C)C)cc1)c1ccc(C(C)C)cc1)CCC2 (stereo not given),,16.4 µM (active)
CSc1ccc(C(=O)N[C@@H]2CCCC[C@@H]2NC(=O)CNC(=O)c2cc(C(F)(F)F)ccc2NC(=O)NC(C)C)cc1,50.2% (inactive),
C/C=C1\[C@H]2C=C(C)C[C@]1(N)c1ccc(=O)[nH]c1C2,93.2% (inactive),
COc1ccc(CCc2nc3cc(-c4c(C)noc4C)ccc3n2C[C@H](C)N2CCOCC2)cc1Cl,,7.31 µM (active)
